# Screening data (PubChem BioAssay)
# SARS PLP yeast: SARS-CoV PLP inhibition in yeast; actives 0.19% (n = 330,000); AID 485353; S. cerevisiae expressing SARS-CoV PLpro, growth rescue; Potency, µM (highest dose often 32.9 µM), for the others: top-dose activity, positive = growth rescue, actives largely listed as activators; calls by dose curve; further: 0% is about no effect; nearly all actives have a fitted effect of over 55% in size
# Pf growth 48h: inhibits P. falciparum growth in the first generation, 48 h. AID 504832. P. falciparum luciferase growth in erythrocytes, 48 h. actives 5.9% (n = 310,000). Potency, µM (doses to about 28.7 µM), for the others: top-dose activity change, negative = inhibition, actives largely listed as inhibitors; further: on the % scale 0 is the no-effect control and ±100 the full control effect
#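 Cell-based growth assay: transgenic P. falciparum expressing firefly luciferase, cultured in red cells within RPMI 1640 containing 0.5% w/v Albumax, 24 mM bicarbonate and gentamycin. A drop in luciferase activity indicates inhibition.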
# AmpC no deterg: inhibitors of E. coli AmpC beta-lactamase without detergent. P00811. AmpC nitrocefin hydrolysis, absorbance 480 nm, 0.0001% Triton. Potency, µM (doses to about 57.1 µM), without a hit: top-dose activity change, negative = inhibition, actives largely listed as inhibitors. actives 0.52% (n = 330,000);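 further: plate controls were no compound for no effect and no enzyme for full effect; nearly all actives have a fitted effect of over 20% in size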
# Target sequence (P00811 whole entry, looked up): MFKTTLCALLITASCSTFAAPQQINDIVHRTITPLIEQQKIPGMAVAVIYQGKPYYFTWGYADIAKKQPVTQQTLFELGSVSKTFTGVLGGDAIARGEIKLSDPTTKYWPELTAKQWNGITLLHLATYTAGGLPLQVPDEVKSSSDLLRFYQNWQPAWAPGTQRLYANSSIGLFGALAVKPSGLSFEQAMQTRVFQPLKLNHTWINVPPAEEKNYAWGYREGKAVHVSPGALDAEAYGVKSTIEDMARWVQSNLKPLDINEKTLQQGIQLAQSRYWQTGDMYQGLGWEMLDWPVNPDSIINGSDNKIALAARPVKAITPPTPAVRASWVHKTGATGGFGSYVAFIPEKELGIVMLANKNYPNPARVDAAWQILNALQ
#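 20 mM phosphate pH 7.0 + 0.01% (detergent screen) or 0.0001% Triton X-100; 5.3 nM AmpC reagent; cpd preinc 15 min RT; nitrocefin (800 uM stock) to start; A480 q20 s × 4 min; Activity was normalised to no-enzyme and no-compound control wells.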
# Pf growth 96h: P. falciparum growth inhibition at 96 hours. Potency, µM (series often up to 28.7 µM), without a hit: at the highest dose activity change, negative = inhibition, usual class: inhibitors. P. falciparum luciferase reporter growth, 96 h. actives 6.9% (n = 320,000); further: on the % scale 0 is the no-effect control and ±100 the full control effect
#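 Readout is luminescence from an integrated firefly luciferase in P. falciparum. Red cells, 2% hematocrit and 0.05% parasitemia final, were cultured with compound through two parasite generations (96 hours) at 37 C, 5% CO2.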
# Sm TGR inh: S. mansoni TGR enzyme inhibition. Potency, µM (series often up to 114 µM), for inactives: at the top dose activity change, negative = inhibition, most hits filed as inhibitors. Q962Y6. actives 3% (n = 360,000). purified TGR, DTNB reduction, TNB absorbance 405 nm; further: on the % scale 0 is the no-effect control and ±100 the full control effect; nearly all actives have a fitted effect of over 60% in size
#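 First, TGR (20 nM dispensed) and NADPH were mixed with compound. Second, a 15 min room-temperature incubation followed. Third, further NADPH and then DTNB were added to start the reaction. Finally, TNB absorbance was monitored kinetically.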
# AmpC detergent: inhibitors of E. coli AmpC beta-lactamase with detergent. AmpC hydrolysis of nitrocefin, absorbance 480 nm, 0.01% Triton. Potency, µM (series often up to 114 µM), without a hit: at the top dose activity change, negative = inhibition, most hits filed as inhibitors. actives 0.041% (n = 370,000);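 further: 0% = no-compound wells and -100% = no-enzyme wells; nearly all actives have a fitted effect of over 25% in size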
#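 AmpC (5.3 nM in the dispensed reagent) in 20 mM phosphate pH 7.0 with 0.01% (detergent screen) or 0.0001% Triton X-100 was preincubated with compounds for 15 min at room temperature. Nitrocefin was then added from an 800 uM solution, and hydrolysis was followed at 480 nm.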
# * marks the source's active call; other numbers are inactive results; ? = inconclusive; . = not tested or not shown; [ ] = remark or other dose. Rows were chosen to be rich in hits. Some 12% of all compounds tested hit in one or more screens of this group. Unless noted, the call rests on the fitted dose curve; in most records, active means well fitted curve in the direction sought with a large enough effect; inconclusive means small, poorly fitted or top-dose-only effect, or another doubt; inactive means no such curve, though single readings can be large; an effect the other way counts as inactive or inconclusive. Potency means the concentration at half of the fitted maximal effect.
SMILES,SARS PLP yeast,Pf growth 48h,AmpC no deterg,Pf growth 96h,Sm TGR inh,AmpC detergent
O=C(Cc1ccc2c(c1)OCCO2)Nc1cc(Cl)ccc1N1CCOCC1,-2.3%,11.7µM*,-8.8%,?,-7.8%,?
CN(CC(=O)Nc1cc(S(=O)(=O)N2CCCCCC2)ccc1Cl)Cc1ccc2c(c1)OCO2,0.0%,11.7µM*,-17.6%,?,-4.9%,-0.7%
O=C1NC(=O)N(c2ccc(Cl)cc2)C(=O)/C1=C/c1coc2ccc(O)cc2c1=O,0.8%,-0.4%,-33.1%,24.9%,1µM*,0.8%
Cc1cccc(NC(=O)C2CCCN(S(=O)(=O)c3cccc4nonc34)C2)c1C (centres undefined),.,.,.,.,-6.8%,-13.4%
COCCn1c(SCc2csc(-c3ccccc3)n2)nc2ccccc21,-6.2%,-14.5%,-4.8%,11.7µM*,-5.4%,5.8%
NC(=O)C1CCN(c2nc(-c3ccccc3)nc3ccccc23)CC1,-7.8%,?,11.8%,?,5.5%,2.8%
CC(=O)C1=NN(c2ccccc2)C(c2ccc3c(c2)OCO3)N1c1ccccc1 (centres undefined),3.2%,?,-10.3%,?,-1.2%,-11.3%
COc1cccc(N2CC(NC(=O)/C=C\c3ccc4c(c3)OCO4)CC2=O)c1 (centres undefined),.,.,.,.,14.2%,2.0%
COc1ccccc1NC(=O)Cn1nc2c3cc(F)ccc3n(Cc3cccc(C)c3)cc-2c1=O,.,.,.,.,-2.2%,14.6%
Cc1ccc(-n2c(=O)c3sc4ccccc4c3n(C)c2=O)cc1F,.,.,.,.,1.1%,0.1%
Cc1cc(C)cc(Nc2nc3ccccc3nc2-n2nc(C)cc2C)c1,.,.,.,.,1.3%,-4.6%
COc1ccc(CN2C(=NC(=O)C3CCCCC3)SC3CS(=O)(=O)CC32)cc1 (centres undefined),10.3%,?,-6.2%,14.7µM*,-0.9%,1.1%
COCCCN1C(=O)c2[nH]nc(-c3cc(C)cc(C)c3O)c2C1c1ccc(O)c(OC)c1 (centres undefined),-0.5%,9.28µM*,100.1%,?,0.0%,-17.6%
Cc1oc(-c2ccc(Cl)cc2)nc1CN1C(=O)CN=C(c2ccccc2)c2cc(Cl)ccc21,.,.,.,.,16.3%,17.2%
CCOC(=O)c1cc(CNC(=O)c2c(C)oc3c2CCCC3)c(C)o1,-1.7%,?,50.4%,?,22.4µM*,-1.1%
CCc1c(C)nc(Nc2nc(C)c3cc(OC)ccc3n2)[nH]c1=O,7.9%,?,1.2%,-18.8%[5.75 µM],2.3%,-1.0%
C1=C(c2ccc(-c3ccccc3)cc2)Nc2ncnn2C1c1ccco1 (centres undefined),.,6.8%,-51.0%,19.3%,22.4µM*,-2.4%
O=C(Cn1cc(C(=O)c2ccco2)c2ccccc21)Nc1ccccc1F,-0.8%,?,28.2µM*,0.0%,0.0%,-2.5%
COc1cc(S(=O)(=O)N(Cc2cccc(OC)c2OC)CC2CCCO2)ccc1-n1cnnn1 (centres undefined),-0.5%,?,77.7%,?,10.2%,0.9%
c1ccc(-c2oc3ncnc(NCCCn4ccnc4)c3c2-c2ccccc2)cc1,-1.7%,13.1µM*,178.7%,22.3%,-26.3%,-11.8%
CC(Oc1ccc(Br)cc1)C(=O)Nc1cc(S(=O)(=O)N2CCOCC2)ccc1N1CCCC1 (centres undefined),2.5%,?,?,13.1µM*,-5.9%,?
CC(C)C(C)NC(=O)COC(=O)c1cccc(C(=O)OCC(=O)NC(C)C(C)C)n1 (centres undefined),-0.2%,5.0%,-7.4%,6.3%,2.7%,-0.2%
CCOC(=O)c1c(C)[nH]c(C)c1S(=O)(=O)N(C)CC(=O)NCc1cccc(Br)c1,1.6%,?,56.3%,11.7µM*,-8.7%,1.5%
Cc1ccc(COn2nnc3ccc(S(=O)(=O)N4CCOCC4)cc32)cc1,-2.9%,-11.5%,33.2%,?,-3.0%,-1.0%
COc1cc(NC(=S)NCC2CCCO2)c(OC)cc1Cl (centres undefined),-0.9%,-11.2%,-10.0%,8.28µM*,?,-0.6%
SMILES,SARS PLP yeast,Pf growth 48h,AmpC no deterg,Pf growth 96h,Sm TGR inh,AmpC detergent
CC(C)CC(OC(=O)c1cccs1)C(=O)NCc1ccco1 (centres undefined),0.8%,13.1µM*,0.4%,-8.0%,39.8µM*,-0.1%
Cc1c(CCOC(=O)c2ccc(N3CCOCC3)c([N+](=O)[O-])c2)sc[n+]1CC#N,2.3%,94.7%,14.9%,?,0.891µM*,1.5%
Cc1nn(-c2ccc([N+](=O)[O-])cc2)c2c1C(c1cccc(Br)c1)N1C(=N2)C(=O)Nc2ccccc21 (centres undefined),9.8%,1.31µM*,-53.8%,1.04µM*,-8.8%,?
CCOc1cccc(C(=O)N(Cc2ccc(F)cc2)Cc2ccco2)c1,.,.,.,.,1.0%,3.1%
CNC(=S)N/N=C/c1cc(C)n(-c2ccc(Cl)c(Cl)c2)c1C,-43.2%,14.7µM*,-51.9%,9.28µM*,0.0%,-11.2%
COc1ccc(-c2noc(-c3ccc(NCc4ccc(C)cc4)c([N+](=O)[O-])c3)n2)cc1OC,.,.,.,.,-14.1%,-3.1%
O=C(c1ccco1)N1CCN(C(c2ccccc2)c2nnnn2Cc2cccs2)CC1 (centres undefined),23.0%,-53.3%,58.8%,-10.9%[5.75 µM],?,?
Cc1noc(C)c1S(=O)(=O)N(CC(=O)NC1CCCC1)c1ccc(C(C)C)cc1,1.9%,-6.0%,17.0%,-14.3%,-1.7%,-1.4%
Cc1cc(NC(=O)c2ccccc2)ccc1NC(=O)c1ccccc1Cl,3.7%,0.9%,-20.9%,-5.8%,9.8%,?
Cc1ccc(NC(=O)CN(C)S(=O)(=O)c2cccc3cccnc23)cc1C,-3.3%,14.5%,-16.7%,13.1µM*,-9.2%,-14.0%
O=C(NCc1ccco1)c1ccc(S(=O)(=O)N2CCCCCC2)cc1,-1.2%,8.28µM*,-25.7%,10.4µM*,-5.8%,-14.2%
CC(C(=O)N1CCN(c2ccc(Cl)cc2)CC1)c1ncc(C(F)(F)F)cc1Cl (centres undefined),-10.4%,-1.6%,103.0%,-2.6%,2.1%,-1.5%
Nn1c(-c2ccc(F)cc2)nc2ccccc2c1=O,-0.6%,29.3%,-28.0%,?,7.5%,-3.4%
CCOC(=O)c1ccccc1NC(=O)c1cn(-c2ccc(OC)cc2)c(=O)c2ccccc12,-12.9%,?,5.8%,2.94µM*,1.4%,-11.8%
O=C(C1=C[C@@H](c2ccc(C(F)(F)F)cc2)C[C@@H](OCc2ccc(CO)cc2)O1)N1CCN(Cc2ccc3c(c2)OCO3)CC1,-0.3%,?,95.2%,2.33µM*,-29.2%,9.3%
O=C(NCCc1ccccc1)C(c1cccs1)N(C(=O)CCl)c1ccc(Cl)cc1 (centres undefined),-75.0%,?,1.0%,?,1.12µM*,-5.2%
